Screening data deposited in PubChem BioAssay by National Center for Advancing Translational Sciences (NCATS).
Compounds with a hit are over-represented: about 2.4% of the library has one in this group of screens.
Casp7 inh: qHTS Assay for Allosteric/Competitive Inhibitors of Caspase-7; P55210; recombinant caspase-7, Ac-DEVD-AFC fluorescence rate; Potency, µM (titrated, usually from 57.5 µM), for inactives: at the top dose activity change, negative = inhibition, hits mostly inhibitors; actives 0.02% (n = 75,000); AID 889, 2007; active = well fitted inhibition curve with a large enough effect in the main read-out, with a control signal flat, not every such curve was filed as active; inconclusive = small, poorly fitted or top-dose-only effect, or a change in a side signal; also: % of control where 0% means no effect
Caspase-1 inhib: qHTS Assay for Allosteric/Competitive Inhibitors of Caspase-1; P29466; Caspase-1 enzyme, Ac-WEHD-AFC fluorogenic rate; Potency, µM (top dose mostly 57.5 µM), for the others: at the top dose activity change, negative = inhibition, hits mostly inhibitors; actives 0.03% (n = 75,000);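 also: plate controls were vehicle for no effect and no substrate for full effect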
15-hLO-2 inh: qHTS Assay for Inhibitors of 15-hLO-2 (15-human lipoxygenase 2); purified 15hLO-2, xylenol orange hydroperoxide absorbance; Polyunsaturated fatty acid lipoxygenase ALOX15B (Homo sapiens), O15296; Potency, µM (highest dose often 57.1 µM), without a hit: at the highest dose activity change, negative = inhibition, most hits filed as inhibitors; actives 0.56% (n = 110,000); also: % is scaled to controls: 0 for no effect and ±100 for the full control effect; nearly all actives have a fitted effect of over 60% in size
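Enzyme 50 nM, AA 45 uM, 25 mM Hepes pH 7.5 + 0.01% Triton X-100; cpd preinc 15 min RT, rxn 90 min RT; stop/detect with 200 uM XO + 300 uM Fe(II) in 50 mM H2SO4, 30 min; A573/A405.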
Hsp90 Hop PPI: qHTS Assay for Disrupters of an Hsp90 Co-Chaperone Interaction | Potency, µM (series often up to 57 µM), without a hit: at the top dose activity change, negative = inhibition | AlphaScreen TPR2A-His6 binding biotin-Hsp90 C-terminal peptide | actives 0.44% (n = 71,000); active = well fitted curve in either direction with a large enough effect; inconclusive = small, poorly fitted or top-dose-only effect, or another doubt; also: % is scaled to controls: 0 for no effect and ±100 for the full control effect
Tau filament bind: qHTS Assay for Tau Filament Binding; Microtubule-associated protein tau (Homo sapiens), P10636; recombinant tau filaments, thioflavin S fluorescence, 15 h; filaments grown with octadecylsulfate alongside compound; Potency, µM (titrated, usually from 57.1 µM), without a hit: top-dose activity change, negative = inhibition; actives 2% (n = 71,000); AID 596, 2007;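 also: % is scaled to controls: 0 for no effect and ±100 for the full control effect; actives lower thioflavin S fluorescence by blocking filaments or displacing dye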
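His-tagged recombinant human tau (exons 2, 3, 10; 1 uM final) fibrillized with 30 uM sodium octadecylsulfate, 15 h at 37 C, in pH 7.4 HEPES buffer with 10 uM thioflavine S and 5 mM DTT. Reduced ThS fluorescence (450/510 nm) marks activity.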
15-hLO inh: qHTS Assay for Inhibitors of 15-hLO (15-human lipoxygenase); Potency, µM (highest dose often 57.1 µM), for inactives: at the top dose activity change, negative = inhibition, actives largely listed as inhibitors; Polyunsaturated fatty acid lipoxygenase ALOX15 (Homo sapiens), P16050; actives 1.4% (n = 74,000); AID 887, 2007; purified 15hLO-1, xylenol orange hydroperoxide absorbance; also: % is scaled to controls: 0 for no effect and ±100 for the full control effect; nearly all actives have a fitted effect of over 55% in size
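40 nM 15hLO-1 + cpd, 15 min RT; start w/ 50 uM AA (final), 6 min RT; stop/detect w/ 200 uM XO + 300 uM Fe(II) in 50 mM H2SO4, 30 min; A573/A405. Buffer 25 mM Hepes pH 7.5, 0.01% Triton X-100. No-enzyme wells as negative control.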
* hit, by the source's call; [ ] = remark or other dose. Unless noted, calls follow the shape of the dose curve; as a rule, active = well fitted curve in the direction sought with a large enough effect; inconclusive = small, poorly fitted or top-dose-only effect, or another doubt; inactive = no such curve, though single readings can be large; an effect the other way counts as inactive or inconclusive. Potency is read from the fitted curve at half-maximal effect.

How did COC(=O)c1cccc(NC(=O)CSc2ncn[nH]2)c1 do in these assays?
Casp7 inh: -1%; Caspase-1 inhib: 0%; 15-hLO-2 inh: 3%; Hsp90 Hop PPI: -3%; Tau filament bind: 6%; 15-hLO inh: 4%

Results for CC(C)=CCCC(C)CCO (stereo not drawn) ?
Casp7 inh: -2%; Caspase-1 inhib: 3%; 15-hLO-2 inh: 8%; Hsp90 Hop PPI: -1%; Tau filament bind: -7%; 15-hLO inh: 7.9µM*

What do the screens show for `Cc1nc(NCc2ccccc2)[nH]c(=O)c1CCC(C)C`?
Casp7 inh: -1%; Caspase-1 inhib: -2%; 15-hLO-2 inh: 10%; Hsp90 Hop PPI: -1%; Tau filament bind: 16µM*; 15-hLO inh: -7%

Results for Cc1cccc(C)c1NC(=O)Cn1cnc2c(=O)n(C)c(=O)n(C)c21 ?
Casp7 inh: 1%; Caspase-1 inhib: 2%; 15-hLO-2 inh: 6%; Hsp90 Hop PPI: 0%; Tau filament bind: 5%; 15-hLO inh: 3%

Results for N#C/C(=C\c1ccc(O)c(O)c1)C(=O)NCCc1ccccc1 ?
Casp7 inh: -1%; Caspase-1 inhib: 2%; 15-hLO-2 inh: -24%; Hsp90 Hop PPI: inconclusive; Tau filament bind: 20%; 15-hLO inh: 6.3µM*

What do the screens show for `Cc1cc(=O)cc(C)n1-c1ccccc1N1CCOCC1`?
Casp7 inh: -26%; Caspase-1 inhib: -9%; 15-hLO-2 inh: -3%; Hsp90 Hop PPI: -14%; Tau filament bind: 7.9µM*; 15-hLO inh: inconclusive

Results for CN1CCc2c(sc3c2C(=O)NC(c2cccs2)N3)C1 (stereo not drawn) ?
Casp7 inh: inconclusive; 15-hLO-2 inh: 51%; Hsp90 Hop PPI: -8%; Tau filament bind: inactive; 15-hLO inh: 3.2µM*

Results for Cc1nc(NC(=O)c2ccccc2)sc1-c1csc(Nc2ccc(Cl)cc2)n1 ?
15-hLO-2 inh: 23%

What do the screens show for `Cn1cccc1C(=O)N1CCC2(CC1)CN(C(=O)Nc1ccccc1)C2`?
Casp7 inh: 0%; Caspase-1 inhib: -1%; 15-hLO-2 inh: 0%; Hsp90 Hop PPI: 1%; Tau filament bind: -12%; 15-hLO inh: 4%

How did COC(=O)CN(c1nc(C)c(Br)c(OC)n1)S(=O)(=O)c1ccc(C)cc1 do in these assays?
15-hLO-2 inh: -4%

What do the screens show for `S=C(c1ccc(N2CCCC2)cc1)N1CCCCC1`?
Casp7 inh: -8%; Caspase-1 inhib: -5%; 15-hLO-2 inh: -28%; Hsp90 Hop PPI: -22%; Tau filament bind: 32µM*; 15-hLO inh: inconclusive

Results for Cc1cc(-c2ccc(N=Nc3cc(S(=O)(=O)O)c4ccccc4c3N)c(C)c2)ccc1N=Nc1cc(S(=O)(=O)O)c2ccccc2c1N ?
Casp7 inh: 0%; Caspase-1 inhib: -6%; 15-hLO-2 inh: 3.2µM*; Hsp90 Hop PPI: 1.3µM*; Tau filament bind: 0.02µM*; 15-hLO inh: 0.4µM*

Results for Clc1ccc(Nc2nc(-c3cccnc3)cs2)cc1 ?
15-hLO-2 inh: 1%

What do the screens show for `C/C(=C\CO)CCC(C)CCCC(C)CCCC(C)C` (stereo not drawn)?
Casp7 inh: -1%; Caspase-1 inhib: 2%; 15-hLO-2 inh: 36%; 15-hLO inh: -5%

How did COc1ccc(OC)c(C2CC(=O)N3CN(c4cccc(Cl)c4)CSC3=C2C#N)c1 (stereo not drawn) do in these assays?
Casp7 inh: -2%; Caspase-1 inhib: -3%; 15-hLO-2 inh: inconclusive; Hsp90 Hop PPI: -16%; Tau filament bind: 9%; 15-hLO inh: inconclusive

What do the screens show for `CCOC(=O)c1c(C)oc2c1c(C(c1ccncc1)N1CCOCC1)c(O)c1ccccc12` (stereo not drawn)?
Casp7 inh: -2%; Caspase-1 inhib: -2%; 15-hLO-2 inh: 4%[2.29 µM]; Hsp90 Hop PPI: -20%; Tau filament bind: 13µM*; 15-hLO inh: inconclusive

How did CN1CCN(c2ncncc2-c2ccoc2)CC1 do in these assays?
Casp7 inh: -18%; Caspase-1 inhib: -8%; 15-hLO-2 inh: 6%; Hsp90 Hop PPI: -3%; Tau filament bind: 98%; 15-hLO inh: 32µM*

What do the screens show for `CCCC1S/C(=N/N=C/c2ccc(C)cc2)N(Cc2ccc(OC)cc2)C1=O` (stereo not drawn)?
15-hLO-2 inh: 15%

Results for Cn1c(=O)oc2cc(S(=O)(=O)NCc3ccccc3)ccc21 ?
15-hLO-2 inh: -1%

Results for Cc1cc(Cl)ccc1Nc1sc(C(=O)c2cc3cc(Cl)ccc3o2)c(N)c1C#N ?
Casp7 inh: -8%[11.5 µM]; Caspase-1 inhib: -3%[11.5 µM]; 15-hLO-2 inh: -6%[11.4 µM]; Hsp90 Hop PPI: -7%[11 µM]; Tau filament bind: 3.2µM*; 15-hLO inh: -4%[11.4 µM]

What do the screens show for `Cc1ccc(C2C(C#N)=C(N)SC(N)=C2C#N)cc1`?
Casp7 inh: -5%; Caspase-1 inhib: -4%; 15-hLO-2 inh: inconclusive; Hsp90 Hop PPI: -1%; Tau filament bind: 275%; 15-hLO inh: inconclusive

Results for Cc1ccc(C(=O)COC(=O)CCc2nc3ccccc3[nH]c2=O)cc1C ?
Casp7 inh: -5%; Caspase-1 inhib: 4%; 15-hLO-2 inh: 1%; Hsp90 Hop PPI: -3%; Tau filament bind: 42%; 15-hLO inh: 4%

Results for COc1cc(OC)cc(C(=O)NC(=S)NCCc2ccccc2)c1 ?
15-hLO-2 inh: 7.9µM*

Results for Cc1nc2ccc(S(=O)(=O)NC(C(=O)N3CCCC3)C(C)C)cc2s1 (stereo not drawn) ?
Casp7 inh: -4%; Caspase-1 inhib: -1%; Hsp90 Hop PPI: -5%[2.3 µM]; Tau filament bind: -3%; 15-hLO inh: -1%

Results for Cc1cc(-c2nn3c(-c4ccccc4)nnc3s2)c2ccccc2n1 ?
Casp7 inh: -2%; Caspase-1 inhib: -2%; 15-hLO-2 inh: -17%; Hsp90 Hop PPI: -9%; Tau filament bind: -7%; 15-hLO inh: -16%

What do the screens show for `CCn1c(=N)n(CC(O)c2ccccc2)c2ccccc21` (stereo not drawn)?
15-hLO-2 inh: 13%
